# Results: PubChem BioAssay (EPA / NIEHS)
# Several values for one entry are separate records, joined by “and”; a condition that tells them apart may be missing. Equal values may be shown once. Inconclusive results are not listed. Where a structure was tested more than once in an assay, its records may differ in their call. Activity calls are given as the source filed them. Rule for the calls: active = hit-call score of the fitted dose curve at least 0.9, where 1 is the maximum; inconclusive = response in the unintended direction; inactive = score below 0.9.
# Read-out: Cytochrome P450 2B6 (Homo sapiens) (UniProt P20813)
# Assay: CLD_CYP2B6_6hr: CellzDirect (CLD) Gene Expression Assay for xenobiotic metabolism (CYP2B6) at 6 hours (AID 2283677);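 note: actives raise CYP2B6 transcript above DMSO baseline so AC50 marks an inducer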
# Method: CLD_6hr is a cell-based, multiplexed-readout assay that uses hepatocyte, a human liver primary cell, with measurements taken at 6 hours after chemical dosing in a 96-well plate.CLD_CYP2B6_6hr is one of 16 assay component(s) measured or calculated from the CLD_6hr assay. It is designed to make measurements of mRNA induction, a form of inducible reporter, as detected with chemiluminescence signals by Quantitative Nuclease Protection Assay (qNPA) technology.Data from the assay component CLD_CYP2B6_6hr was analyzed at the endpoint, CLD_CYP2B6_6hr, in the positive analysis fitting direction relative to DMSO as the negative control and baseline of activity. Using a type of inducible reporter, gain-of-signal activity can be used to understand changes in the reporter gene as they relate to the gene CYP2B6. Furthermore, this assay endpoint can be referred to as a primary readout. To generalize the intended target to other relatable targets, this assay endpoint is annotated to the cyp intended target family, where subfamily is xenobiotic metabolism.
# Human hepatocyte cultures were treated daily for two consecutive days with fresh dosing solutions containing appropriate concentrations of the 320 ToxCast chemicals (chemical identities were blinded to CellzDirect and other ToxCast collaborators), vehicle control (0.2% DMSO), and positive control inducers as summarized in Table 1. Due to the large number of treatment groups and chemicals examined, the ToxCast chemicals were divided into two groups (spanning two independent cultures of hepatocytes from separate donor preparations (Hu778: ToxCast plates 1 and 2; Hu776: ToxCast plates 3 and 4). Each preparation of human hepatocyte cultures was treated with respective vehicle control, medium only control, set of six positive controls/reference chemicals for the five hepatic receptor pathways, and a subset of eight of the ToxCast chemicals (indoxacarb, pyrithiobac-sodium, norflurazon, cyhalofop-butyl, methomyl, thiram, acetochlor, and propiconazole). These replicate data, coupled with internal replicates designed within the blinded ToxCast chemical library, provided additional data to evaluate interindividual differences between hepatocyte preparations and their potential impact on chemical profiles.Cell morphology and integrity were evaluated using phase-contrast microscopy as an indicator of hepatocyte cell health (Tyson & Green, 1987). Cultures for each treatment group (i.e., media, vehicle [0.2% DMSO], positive control inducers [multiple concentrations], and the ToxCast chemicals [multiple concentrations]) were observed and cell morphology was assessed relative to vehicle control cultures at each harvest time point (0, 6, 24, or 48 h). […] Images were evaluated at the conclusion of the study to assess changes in cell integrity and account for the effects of chemical exposure on uncharacteristic changes in concentration-dependent gene expression profiles. The results from these determinations of apparent cytotoxicity were annotated (yes/no) alongside the corresponding qNPA data for reference.At the conclusion of each treatment period, hepatocyte cultures (96-well) were washed with 1 volume of HBSS, lysed by addition of 25 ul ArrayPlate lysis buffer (HTG, Tucson, AZ), and 70 ul/well of Denaturation Oil, denatured by incubation at 95C for 10 min, and frozen at approximately -70C until analysis by nuclease protection assay (qNPA) (Roberts et al., 2007). For qNPA analysis, cell lysates were thawed at 50C for approximately 30 min, qNPA probes were added, and samples were incubated at 95C for 10 min to begin the detection process by denaturing the target RNA, dissociating the duplexes and secondary structure hybridization. At the conclusion of the hybridization period, S1 nuclease reagent was added to each sample to digest all nonprotected nucleotides at 50C for 60-90 min. […]
SMILES,AC50,outcome
CC1=C(C(=O)Nc2ccccc2)SCCO1,15.2 µM (active),
COC(=O)C(C)Oc1ccc(Oc2ccc(Cl)cc2Cl)cc1 (stereo not given),3.09 µM (active) and 7.54 µM (active),inactive
CCOC(=O)CC(SP(=S)(OC)OC)C(=O)OCC (stereo not given),,inactive
O=C(O)COc1nc(Cl)c(Cl)cc1Cl,,inactive
N#Cc1nn(-c2c(Cl)cc(C(F)(F)F)cc2Cl)c(N)c1S(=O)C(F)(F)F (stereo not given),2.91 µM (active),
OC(c1ccc(Cl)cc1)(c1cncnc1)c1ccccc1Cl (stereo not given),0.442 µM (active),
C#CCOS(=O)OC1CCCCC1Oc1ccc(C(C)(C)C)cc1 (stereo not given),1.9 µM (active),
COc1cnc(OC)n2nc(NS(=O)(=O)c3c(OCC(F)F)cccc3C(F)(F)F)nc12,,inactive
CCOC(=O)C(Cl)Cc1cc(-n2nc(C)n(C(F)F)c2=O)c(F)cc1Cl (stereo not given),3.01 µM (active),
CCNc1nc(Cl)nc(NCC)n1,7.74 µM (active),
CCCCC(CC)COC(=O)c1ccccc1C(=O)OCC(CC)CCCC (stereo not given),4.09 µM (active),
COC(=O)C=C(C)OP(=O)(OC)OC,,inactive
CCOP(=S)(OCC)SCn1c(=O)oc2cc(Cl)ccc21,1.61 µM (active),
N#CC(CCc1ccc(Cl)cc1)(Cn1cncn1)c1ccccc1 (stereo not given),0.446 µM (active),
CCCCOC(=O)c1ccccc1C(=O)OCCCC,,inactive
CCON=C(CC)C1=C(O)CC(c2c(C)cc(C)cc2C)CC1=O (stereo not given),,inactive
Cc1ccc(-c2c(Cl)nc(C#N)n2S(=O)(=O)N(C)C)cc1,1.88 µM (active),
O=C(O)c1nc(Cl)ccc1Cl,,inactive
CCCCNC(=O)OCC#CI,0.838 µM (active),inactive

SMILES,AC50,outcome
C=CC1(C)OC(=O)N(c2cc(Cl)cc(Cl)c2)C1=O (stereo not given),8.32 µM (active),
CCCC1COC(Cn2cncn2)(c2ccc(Cl)cc2Cl)O1 (stereo not given),0.759 µM (active),
CCCCNC(=O)n1c(NC(=O)OC)nc2ccccc21,4.17 µM (active),
CCOc1cc(Oc2ccc(C(F)(F)F)cc2Cl)ccc1[N+](=O)[O-],2.75 µM (active),
CC1COC(Cn2cncn2)(c2ccc(Oc3ccc(Cl)cc3)cc2Cl)O1 (stereo not given),,inactive
CC(C)Oc1cc(-n2nc(C(C)(C)C)oc2=O)c(Cl)cc1Cl,1.9 µM (active),
CNC(=O)ON=CC(C)(C)SC,,inactive
CCNc1nc(Cl)nc(NC(C)C)n1,2.99 µM (active),
Fc1ccc(Oc2ccnc3cc(Cl)cc(Cl)c23)cc1,20 µM (active),
COc1ccc(C(c2ccc(OC)cc2)C(Cl)(Cl)Cl)cc1,7.31 µM (active),
CCc1nn(C)c(C(=O)NCc2ccc(C(C)(C)C)cc2)c1Cl,,inactive
COc1nc(C)nc(NC(=O)NS(=O)(=O)c2ccccc2Cl)n1,,inactive
CNC(=S)S,,inactive
O=C(Nc1ccccc1)Nc1ccnc(Cl)c1,20 µM (active),
COc1nc(C)nc(NC(=O)NS(=O)(=O)c2ccccc2CCC(F)(F)F)n1,3.21 µM (active) and 1.89 µM (active),
C=CCC1=C(C)[C@@H](OC(=O)[C@@H]2[C@@H](C=C(C)C)C2(C)C)CC1=O,5.86 µM (active),
C=CCC1=C(C)C(OC(=O)C2C(C=C(C)C)C2(C)C)CC1=O (stereo not given),2.82 µM (active),
N#Cc1cc(Br)c(O)c(Br)c1,,inactive
CC(C)C1(C)N=C(c2nc3ccccc3cc2C(=O)O)NC1=O (stereo not given),,inactive
